# Assay results taken from PubChem BioAssay AID493203 (National Center for Advancing Translational Sciences (NCATS), 2011).
# Inconclusive results are not listed. Unmarked numbers belong to inactive results. Calls follow the shape of the dose curve; as a rule, active = well fitted activation curve with a large enough effect; inconclusive = small, poorly fitted or top-dose-only effect; inactive = flat fitted curve, though single readings scatter.
# Assay: qHTS Assay for NPC1 Promoter Activators: Initial hit validation from the primary screen;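 also: reporter driven by the mutant form of the NPC1 promoter; % of control where 0% means no effect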
# Conditions: Huh7 NPC1 promoter-luciferase reporter, luminescence, 24 h; series mostly up to 46.1 µM; activity, positive = activation: at the top concentration
# From the text: NIH Chemical Genomics Center [NCGC] NIH Molecular Libraries Probe Production centers Network [MLPCN] MLPCN Grant: MH089375-01A1 Assay Submitter (PI): Yiannis A. Ioannou NCGC Assay Overview: Niemann Pick Type C (NPC) is a rare neurodegenerative lipidosis that is characterized by lipid storage in the endosomal/lysosomal system. Treatment modalities for this devastating disease are currently non-existent due to the severe obstacles associated with accessing the central nervous system with proteins or genes. The majority of mutations causing NPC disease are missense mutations that are distributed throughout the length of the NPC1 protein, with the most prevalent being the I1061T allele. Although NPC1 mutant proteins may be functional, they are typically trapped in the ER due to misfolding. […] We have developed and optimized a cell based luciferase reporter assay in 1536 well format for the identification of up-regulators of the mutant NPC1 promoter. This assay presents data on the validation of hits from the primary screen.
# The NPC1 promoter is cloned in front of the luciferase reporter gene, therefore NPC promoter activation results in luciferase expression. Frozen stock of the NPC1 promoter transfected Huh7 cells were obtained from the laboratory of Dr. Yiannis Ioannou (The Mount Sinai School of Medicine, New York, NY). Cells were propagated and maintained at NCGC in medium containing RPMI-1640 supplemented with 10% FBS, 2mM L-glutamine, and 50ug/ml penicillin/streptomycin. Cells were harvested in and plated for assays in OP-MEM I reduced-serum medium supplemented with 10% FBS. The Amplite luciferase reporter gene assay kit was purchased from ABD Bioquest and prepared/stored according to manufacturers recommendations. qHTS Assay Setup: 1. Dispensed 5ul of Huh7 cells stably expressing NPC1-luciferase at a density of 1500 cells per well 1536-well plates. 2. Incubate cells at 37C, 5% CO2, and 95% humidity for 2 hours. 3. Transferred 23nl per well of compound in DMSO solution. 4. Incubated at 37C, 5% CO2, and 95% humidity for 24 hours. 5. Dispensed 3ul per well of Amplite reagent(ABD Bioquest) per well. 6. Incubate at ambient for 10 minutes. 7. Read using the luminescence protocol on the ViewLux plate reader (Perkin Elmer).
row,Structure (SMILES),"activity, positive = activation [%]"
1,COc1cccc(CCNCc2ccc(SC)cc2)c1,2.08
2,Cc1cccn2c(NCC3CCCO3)c(C(C)C)nc12 (stereo unspecified),2.28
3,CCC(=NCc1cccnc1)c1c(O)n(-c2ccccc2)c(=O)[nH]c1=O,-5.41
4,O=C1c2ccccc2C(=O)N1Cc1nc2ccccc2c(=O)n1-c1cccnc1,-3.22
5,CN1CCc2cc3c(c4c2C1Cc1ccccc1-4)OCO3 (stereo unspecified),-44.2
6,COc1ccc(C(CC(=O)N2CCC3(CC2)OCCO3)NS(=O)(=O)c2ccc(F)cc2)cc1 (stereo unspecified),0.9
